Screening results deposited in PubChem BioAssay by National Center for Advancing Translational Sciences (NCATS).
Pf growth 96h = P. falciparum growth inhibition at 96 hour, primary screen for plastid delayed-death inhibitors | AID 504834 | 6.9% of 320,000 active | Potency, µM (highest dose often 28.7 µM), for the others: top-dose activity change, negative = inhibition, actives largely listed as inhibitors | P. falciparum luciferase reporter growth, 96 h; also: potency is read from the fitted curve at half-maximal effect
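Two-generation exposure (96 h) targets delayed-death phenotype. Reporter parasites carrying integrated firefly luciferase, in red cells at 2% hematocrit and 0.05% parasitemia final, kept at 37 C, 5% CO2; luminescence loss indicates inhibition.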
Pf growth 48h = inhibits P. falciparum growth in the first generation, 48 h; Potency, µM (series often up to 28.7 µM), for inactives: at the highest dose activity change, negative = inhibition, most hits filed as inhibitors; 5.9% of 310,000 active; AID 504832; P. falciparum luciferase growth in erythrocytes, 48 h; also: potency is read from the fitted curve at half-maximal effect
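Read-out is firefly luciferase luminescence from an integrated reporter in P. falciparum, so falling signal marks reduced parasite growth. Infected erythrocytes were at 2% hematocrit and 0.1% parasitemia (final) in Albumax-supplemented RPMI 1640.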
HCMV inh = human cytomegalovirus inhibition; 4.5% of 410,000 active; HFF cells, HCMV-luciferase reporter, 72 h; stronger effect = lower value; activity change, negative = inhibition, % at 57.5 µM; AID 1259415; in the data active = activity change below about -60%; inconclusive = no clear call, values can overlap the other calls; inactive = above about -39%
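Cell-based, HFFs, 1000 cells/well, 16 h 37C; cpds in DMSO + HCMV-luc, MOI 1 PFU/cell; 72 h 37C; OneGlo luminescence after 5 min RT; norm. to buffer vs Salinomycin 10uM.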
HCV inh = blocks hepatitis C virus; Huh7.5.1 HCVcc-Cre infection, luciferase reporter, 44 h; Potency, µM (doses to about 41.8 µM), for the others: at the top dose activity change, negative = inhibition, most hits filed as inhibitors; 3.4% of 340,000 active; also: potency is read from the fitted curve at half-maximal effect
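Luciferase read-out (15 sec integration) after a 15 min room-temperature substrate step quantifies HCVcc-Cre infection. Cells, 1,000 per well, had compound added 4 h post-plating, then virus at ~0.5 moi, and were cultured 44 h.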
* marks the source's active call; other numbers are inactive results; ? = inconclusive; . = not tested or not shown; ! = a repeat was not active; [ ] = dose if it differs, or a comment. Compounds with a hit are over-represented: about 13% of the library has one in this group of screens. Unless noted, calls follow the shape of the dose curve; as a rule, active = well fitted inhibition curve with a large enough effect; inconclusive = small, poorly fitted or top-dose-only effect, or another doubt; inactive = no such curve, though single readings can be large or run the other way. % is scaled to controls: 0 for no effect and ±100 for the full control effect.

SMILES	Pf growth 96h	Pf growth 48h	HCMV inh	HCV inh
Cc1sc2ncnc(N3CCC(C(=O)Nc4ccc(Br)cc4Br)CC3)c2c1C	?	?	-16.4	?
CCc1c(C)nc2ncnn2c1NCc1cccs1	2.5%	-4.6%	-69.5*	-21.7%
Cc1ccsc1C(=O)NNC(=S)NC1CCCCC1	9.28µM*	7.3%	33.9	17.3%
CCn1c(=O)n(CC)c2cc(N3CCCC3)c(NC(=O)c3cccc(OC)c3)cc21	0.738µM*	?	-13.6	-65.6%
CN1CCN(CCn2c(=S)[nH]c3ccccc3c2=O)CC1	23.6%	-10.4%[0.00184 µM]	-12.6	17.2%
Cc1ccc(N(C)S(=O)(=O)c2cccc(C(=O)Nc3nnc(C4CC4)s3)c2)cc1	-16.0%	23.7%	-34.3	10.3%
O=c1c2c3c(sc2n2cnnc2n1-c1ccccc1)N(Cc1ccccc1)CCC3	4.15µM*	?	.	-0.3%
CCCCCNC(=O)C1(C)CCc2nc3cc(C)c(C)cc3n21 (configuration not stated)	.	.	-11.2	.
COc1ccccc1CNc1nc(NCC2CC2)nc2ccsc12	.	.	-70.2*	.
Cc1c(C(=O)NN)nn(-c2ccc(Cl)cc2)c(=O)c1C#N	-30.0%	5.2%	-36.5	14.1µM*
CCc1cc(C(=O)Nc2cc(Cl)ccc2N2CCN(C)CC2)sc1C	-2.6%	-16.3%	-3.9	?
CCCC(=O)N1CCN(c2ccc([N+](=O)[O-])c(NC(C)c3ccccc3)c2)CC1 (configuration not stated)	9.28µM*	11.7µM*	?	9.5%
CC(C)OC(=O)c1cc(-c2ccc(C=O)o2)ccc1Cl	14.7µM*	31.0%	-20.6	8.4%
C[C@H](CN1c2ccccc2Sc2cccnc21)N(C)C	6.01µM*	?	.	.
N#Cc1ccc(C(C(=O)NC2CCCCC2)n2c(=O)c(-c3ccccc3)nc3ccccc32)cc1 (configuration not stated)	.	.	-24.4	.
O=C(N/N=C/c1ccc(F)cc1)c1cc(-c2ccccn2)nc2ccccc12	8.3%	-25.9%	-5.2	16.0%
Cc1ccccc1Cn1c(=O)n(Cc2ccco2)c(=O)c2ccccc21	-26.8%	-29.0%	?	12.7%
CCOC(=O)[C@]12Cc3ccccc3[C@H]1N(CCC(=O)OC)C(=O)c1ccccc12	.	.	-97.8*	.
Cc1c(/C(Cc2ccccc2)=N/O)c2ccccc2n1C	10.4µM*	?	8.5	0.3%
O[C@H]1[C@H]2[C@H](O)CCCN2C[C@H]1O	9.53µM*	-5.4%	.	.
Cc1ccc(C(=O)NCCOC23CC4CC(CC(C4)C2)C3)cc1	2.08µM*	2.94µM*	-35.9	-7.9%
CCc1noc(-c2ccc(N3CCCCC3)c([N+](=O)[O-])c2)n1	.	.	76.3	.
CCC(Cn1nnc2ccccc2c1=O)NC(=O)Nc1ccccc1OC (configuration not stated)	.	.	15.0	.
Cn1c(OCc2cccnc2)nc2c1c(=O)n(Cc1ccc(Br)cc1)c(=O)n2C	-11.5%	?	-36.3	?
CCOC(=O)c1cnc2ccc(OCC)cc2c1NCc1cccnc1	6.57µM*	?	?	?
SMILES	Pf growth 96h	Pf growth 48h	HCMV inh	HCV inh
Cc1cccc(CNC(=O)C(C)n2nc(C)c3c(C)n(-c4ccccc4)nc3c2=O)c1 (configuration not stated)	10.4µM*	?	-8.6	10µM*
Cc1ccc(NC(=O)Cn2ncn3c(cc4ccccc43)c2=O)cc1C	.	.	7.0	.
O=S(=O)(Nc1ccc(Cc2ccncc2)cc1)c1ccc(Cl)s1	-1.2%	-1.3%	25.7	-0.4%
COc1ccccc1NC(=O)C1=C(C)Nc2nc3ccccc3n2C1c1ccccc1Cl (configuration not stated)	.	.	-6.2	.
CC1=NN(C(=O)COc2ccc(C)c(C)c2)C(O)(c2ccc(Cl)cc2)C1 (configuration not stated)	26.7%	23.8%	-21.2	1.4%
Cc1ccc(/C=C2\SC(=S)N(CCCC(=O)Nc3ccc(O)cc3)C2=O)cc1	5.6%	?	-94.8*	-29.0%
OC(C#Cc1ccccn1)c1cccs1 (configuration not stated)	-12.5%	10.4µM*	-62.2*	?
O=C(Nc1ccc2c(c1)OCO2)c1nn(-c2ccccc2)c(=O)c2ccccc12	13.1µM*	11.7µM*	?	?
Cc1ccc(Cl)cc1N1CCN(C(=O)c2ccc3c(c2)N(Cc2ccc(F)cc2)CCS3)CC1	.	.	-36.4	.
CC1=CC(=O)O[C@@H]1[C@@]1(C)C[C@H]2OC(=O)C[C@H]3[C@@H](C)C(=O)C(O)=C1[C@@]23CO	14.7µM*	13.1µM*	?	?
Cc1nc(CN2CCN(C(=O)NC3(c4ccccc4)CC3)CC2)cs1	43.0%	-2.8%	-77.0*	0.7%
COc1ccc(CCNC(=O)CCCn2c(=O)c3ccccc3n(CC(=O)Nc3cccc(C)c3)c2=O)cc1OC	.	.	-7.8	.
S=c1[nH]nc(Cc2ccc(Br)cc2)n1/N=C/c1ccc(Cl)cc1	?	?	-66.7*	9.6%
O=c1[nH]c(=O)n(Cc2ccco2)c2c1C(C(F)(F)F)(C(F)(F)F)N=C(CCC1CCCCC1)N2	?	?	?	15.1%
COc1ccc(-c2nnn(CC(=O)N(Cc3ccccc3Cl)C(C(=O)NCC3CCCO3)c3ccco3)n2)cc1OC (configuration not stated)	18.9%	9.28µM*	18.3	?
Cc1ccc(CC(=O)N2CCOCC2)cc1	-6.8%	1.9%	-15.8	15.2%
COc1ccc(NS(=O)(=O)c2csc(C(N)=O)c2)cc1OC	33.3%	?	-36.5	-1.4%
CCOC(=O)N1CCN(S(=O)(=O)c2ccc(C(=O)N(CCN(C)C)c3nc4ccc(CC)cc4s3)cc2)CC1	?	9.6%	-38.9	1.1%
CNC(=O)C1CC(=O)N(CCc2ccccc2)C(=Nc2ccc(OC)cc2)S1 (configuration not stated)	50.8%	?	-8.5	2.1%
O=C(Nc1cc(C(F)(F)F)ccc1N1CCCC1)c1ccc2c(c1)OCO2	-3.4%	?	-14.3	-43.8%
CCN(CC)S(=O)(=O)c1ccc(C(=O)Oc2ccc3c(c2)OCO3)cc1	3.29µM*	-23.9%	-5.6	11.8%
CCc1ccc(C2c3c(-c4cc(C)ccc4O)n[nH]c3C(=O)N2CCO)cc1 (configuration not stated)	.	.	10.9	.
O=C(OC(C(=O)Nc1ccc(Cl)cc1C(F)(F)F)c1ccccc1)c1c(Cl)cccc1Cl (configuration not stated)	0.0%	11.7µM*	?	-22.2%
Cc1c(Cl)cccc1NC(=O)Nc1c[nH]c(=O)[nH]c1=O	.	.	-16.0	.
O=C(Nc1cccc(Br)c1)c1ccc2c(c1)SC1=NS(=O)(=O)CCN12	11.7µM*	11.7µM*	?	?
O=C1CC(=Nc2ccccc2)NN1c1ccccc1	13.1µM*	?	11.5	-29.1%
Cc1ccc(-c2noc(-c3cccnc3NCc3ccc(Cl)cc3)n2)cc1	.	.	8.9	.
